An excerpt weighted towards active compounds, which were near 1.2% of everything screened.
PI4K2A inh: inhibitors of human PI4K2A; Q9BTU6; purified PI4K2A, ADP-Glo luminescence, 1 h; stronger effect = lower value; activity change, negative = inhibition, % at 76.9 µM; 420,000 tested, 0.13% active; in the data active = activity change below about -50%; inconclusive = mostly about -30% to -49%
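Compounds are screened against recombinant PI4K2A using PI as substrate and ATP, the latter dispensed at 300 microM. Reactions run one hour at ambient temperature before ADP-Glo detection; full inhibition defined by wells lacking enzyme.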
PKM2 act: increases activity of human pyruvate kinase M2. P14618. purified PKM2, Kinase-Glo ATP luminescence, activation; response scale: 0% is enzyme alone, no compound. Potency, µM (titrated, usually from 57.5 µM), most hits filed as activators. 260,000 tested, 0.34% active. AID 1631; note: nearly all actives have a fitted effect of over 55% in size
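Purified hPK-M2 (>95% pure) converted ADP (0.1 mM final) to ATP with 0.5 mM PEP in 50 mM imidazole pH7.2, KCl, MgCl2, Tween 20, BSA; 1 h at room temperature. ATP detected by Kinase-Glo luminescence.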
TrxR1 substrate: is turned over as a substrate by rat TrxR1; O89049; purified TrxR1 substrate turnover, NADPH consumption readout; Potency, µM (titrated, usually from 114 µM); 390,000 tested, 0.01% active; AID 588456; note: nearly all actives have a fitted effect of over 50% in size
Target sequence (O89049 whole entry, looked up): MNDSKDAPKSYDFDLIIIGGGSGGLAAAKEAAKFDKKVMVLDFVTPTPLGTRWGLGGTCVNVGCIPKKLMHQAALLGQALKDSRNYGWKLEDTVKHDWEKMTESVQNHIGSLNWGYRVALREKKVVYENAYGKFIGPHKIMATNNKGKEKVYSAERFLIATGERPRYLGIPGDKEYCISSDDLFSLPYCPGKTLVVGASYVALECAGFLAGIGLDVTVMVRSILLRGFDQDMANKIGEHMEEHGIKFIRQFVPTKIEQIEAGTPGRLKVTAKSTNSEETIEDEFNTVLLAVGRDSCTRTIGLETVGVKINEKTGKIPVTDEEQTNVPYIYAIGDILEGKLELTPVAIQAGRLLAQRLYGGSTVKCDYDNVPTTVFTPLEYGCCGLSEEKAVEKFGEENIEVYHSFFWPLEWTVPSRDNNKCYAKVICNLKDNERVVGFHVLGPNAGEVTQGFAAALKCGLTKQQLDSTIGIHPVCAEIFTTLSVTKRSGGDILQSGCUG
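Rat TrxR1, dispensed at 90 nM, was prereduced with 400 uM NADPH (final) for 5 min at ~22 deg C, then incubated with compound 15 min before 400 uM selenite. A first-read NADPH fluorescence drop versus no-compound background flagged substrates.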
GALK inh: blocks human galactokinase activity. P51570. Purified GALK, Kinase-Glo residual ATP luminescence. Potency, µM (series often up to 57.5 µM), usual class: inhibitors. 270,000 tested, 0.007% active
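Luminescence from leftover ATP (Ultra-Glo luciferase/luciferin) served as read-out after a 1 h room-temperature reaction of 5 nM GALK with 35 uM ATP and 100 uM galactose.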
rTrxR1 inhibitor: blocks rat thioredoxin reductase 1. O89049. recombinant rTrxR1, NADPH fluorescence consumption, selenite substrate. Potency, µM (series often up to 114 µM), most hits filed as inhibitors. 390,000 tested, 1% active. AID 588453; note: nearly all actives have a fitted effect of over 65% in size
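Rat TrxR1 (90 nM in the dispensed reagent) was pre-reduced with 400 uM NADPH for 5 min at room temperature, then incubated with compound for 15 min. After 400 uM selenite was added, NADPH fluorescence (Ex 340/Em 450 nm) was followed for 8 min.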
Each line names hits and unclear results; the compound was inactive in the other large screens. Unless noted, calls come from the whole dose curve; as a rule, active = well fitted curve in the direction sought with a large enough effect; inconclusive = small, poorly fitted or top-dose-only effect, or another doubt; inactive = no such curve, though single readings can be large; an effect the other way counts as inactive or inconclusive.

CCCCn1c(SCn2nnc3ccccc3c2=O)nc2cc(S(N)(=O)=O)ccc21	none
O=C(/C=C/c1ccc(Br)o1)NC(c1ccccc1)c1ccccc1	rTrxR1 inhibitor 20µM
O=C(c1cc(Cl)ccc1F)N1CCCC(c2nc(-c3cccs3)no2)C1 (stereo unspecified)	none (no result: PKM2 act, TrxR1 substrate, GALK inh, rTrxR1 inhibitor)
O=Cc1ccc(N2CCN(S(=O)(=O)c3ccc4c(c3)CC(=O)N4)CC2)cc1	PI4K2A inh -56 (no result: PKM2 act, TrxR1 substrate, GALK inh, rTrxR1 inhibitor)
CCc1ccc(CNC(=O)c2c(C)oc3ncn(CC(C)C)c(=O)c23)cc1	none (no result: PKM2 act, GALK inh)
CCCCCOc1ccccc1CN1C(=O)C(=O)c2cc(C)ccc21	none (no result: PKM2 act, GALK inh)
Cc1ccccc1OCC(=O)NN1C(=O)C2C3C=CC(O3)C2C1=O (stereo unspecified)	rTrxR1 inhibitor 32µM
CCOc1ccc(C2c3c(oc4ccccc4c3=O)C(=O)N2CCCN2CCOCC2)cc1OCC (stereo unspecified)	rTrxR1 inhibitor inconclusive
O=Cc1ccc(Sc2nnc(-c3ccccc3)o2)c([N+](=O)[O-])c1	rTrxR1 inhibitor 5µM
O=C(CCN1CCCCC1)c1ccc2c(c1)OCCO2	rTrxR1 inhibitor 0.316µM
Cc1ccccc1/C=C/C(=O)c1ccc([N+](=O)[O-])o1	rTrxR1 inhibitor 3.55µM (no result: PKM2 act, GALK inh)
O=S(=O)(NC(=S)NC1CCCCC1)c1cccs1	rTrxR1 inhibitor inconclusive
COc1ccc(S(=O)(=O)N2CCN(S(=O)(=O)c3ccc4c(c3)OCCO4)CC2)cc1C	PKM2 act 3.5µM
COc1cc(C2c3c([nH]c(=O)[nH]c3=O)Nc3ccc4ccccc4c32)cc(OC)c1OC (stereo unspecified)	PI4K2A inh -60.1
COc1ccc(N(C(C)=O)C2SC(=O)N(c3ccccc3)C2=O)cc1 (stereo unspecified)	none (no result: PI4K2A inh, PKM2 act, GALK inh)
CC(C)Oc1ccc(C(=O)CCN2CCOCC2)cc1	rTrxR1 inhibitor 3.55µM (no result: PKM2 act, GALK inh)
COCCn1c(SCc2ccc(F)cc2)nc2c1c(=O)[nH]c(=O)n2C	none
O=C(OCn1ncc(Br)c(Br)c1=O)c1ccc(F)cc1	rTrxR1 inhibitor 1.78µM
CCCCc1nc2c(c3c1C[C@H](C)OC3)CN(C(=O)Cc1cccc(OC)c1)CC2	none (no result: PI4K2A inh, TrxR1 substrate, GALK inh, rTrxR1 inhibitor)
O=S(NCc1ccco1)C12CC3CC(CC(C3)C1)C2 (stereo unspecified)	rTrxR1 inhibitor 35.5µM
CCOc1ccc(Nc2nc(N)c3ccccc3n2)cc1	PI4K2A inh -80
Cn1c(=O)n(C/C=C/c2ccccc2)c(=O)c2c1nc1n2CCN1c1ccc(F)cc1	none (no result: PKM2 act, GALK inh)
Cc1ccc(NS(=O)(=O)c2ccc(-c3cc(C)no3)cc2)c(Br)c1	none (no result: PKM2 act, GALK inh)
COc1ccc(/C=C/C(=O)c2ccc([N+](=O)[O-])o2)cc1	rTrxR1 inhibitor inconclusive (no result: PKM2 act, GALK inh)
CCN(CC)C(=O)Cn1nnc2sc(-c3ccccc3)cc2c1=O	none (no result: PKM2 act, GALK inh)
Cc1ccc(NC(=S)Nc2cccc3cnccc23)c(C)c1	none (no result: PKM2 act)
O=S(=O)(c1ccc2c(c1)OCCO2)N1CCN(c2cccc(Cl)c2)CC1	PKM2 act 2.8µM
Cn1nnnc1Sc1ncnc2scc(-c3cccs3)c12	rTrxR1 inhibitor 44.7µM (no result: PKM2 act, GALK inh)
COc1cc2c(cc1OC)C(C)N(C(=O)c1cccs1)CC2 (stereo unspecified)	none
COc1ccc(OC)c(/C=N/NC(=O)c2[nH]ncc2Br)c1	none
COc1ccc(N=C2S/C(=C\c3ccc(OCC(=O)O)cc3)C(=O)N2CCc2c[nH]c3ccccc23)cc1	PKM2 act 2.82µM
Cc1ccc2cc(CN(CCCN3CCOCC3)C(c3nnnn3Cc3ccco3)C(C)C)c(=O)[nH]c2c1C (stereo unspecified)	rTrxR1 inhibitor 10µM (no result: PKM2 act, GALK inh)
O=C(O)c1cc(O)c2c(c1)[C@H]([C@H]1c3cc(C(=O)O)cc(O)c3C(=O)c3c(O[C@@H]4O[C@H](CO)[C@@H](O)[C@H](O)[C@H]4O)cccc31)c1cccc(OC3O[C@H](CO)[C@@H](O)[C@H](O)[C@H]3O)c1C2=O (stereo partly specified)	PI4K2A inh -64.2, rTrxR1 inhibitor 79.4µM (no result: PKM2 act, GALK inh)
O=C1c2oc3ccccc3c(=O)c2C(c2cccc(O)c2)N1CCCN1CCOCC1 (stereo unspecified)	rTrxR1 inhibitor 45µM

Screening data as filed in PubChem BioAssay.
